Bioassay records from PubChem.
Hits are enriched below; roughly 5.4% of the tested compounds scored in any of these assays.
VACV mCherry inh: inhibitors of vaccinia virus infection (mCherry reporter signal). 0.63% of 310,000 active. Potency, µM (series often up to 36.5 µM), inactives show top-dose activity change, negative = inhibition, most hits filed as inhibitors. Vaccinia virus mCherry reporter infection, fluorescence. AID 720579; calls by dose curve; tested in A549 cells; also: nearly all actives have a fitted effect of over 35% in size
FMDV inh: antivirals against foot and mouth disease virus | FMDV antiviral cell-based qHTS | Potency, µM (titrated, usually from 57.9 µM), inactives show at the highest dose activity change, negative = inhibition, usual class: inhibitors | 1.2% of 410,000 active; calls by dose curve; tested in HEK293T cells; also: read-out not given here; nearly all actives have a fitted effect of over 45% in size
Marburg entry inh: blocks Marburg virus binding to or entry into cells; Marburg virus pseudotyped entry inhibition, cell reporter; Potency, µM (top dose mostly 37.8 µM), for inactives: at the top dose activity change, negative = inhibition, most hits filed as inhibitors; 1.8% of 300,000 active; calls by dose curve; tested in HEK293 cells
VACV Venus inh: inhibitors of vaccinia virus (Venus reporter). AID 720580. 0.46% of 330,000 active. Potency, µM (titrated, usually from 36.5 µM), for inactives: at the highest dose activity change, negative = inhibition, hits mostly inhibitors. Vaccinia virus Venus reporter expression, fluorescence; calls by dose curve; tested in A549 cells; also: nearly all actives have a fitted effect of over 30% in size
Sm TGR inh: inhibitors of Schistosoma mansoni thioredoxin glutathione reductase. purified TGR, DTNB reduction, TNB absorbance 405 nm. Potency, µM (highest dose often 114 µM), for inactives: at the highest dose activity change, negative = inhibition, usual class: inhibitors. 3% of 360,000 active; active = well fitted inhibition curve with a large enough effect; inconclusive = small, poorly fitted or top-dose-only effect; inactive = no such curve, though single readings can be large or run the other way; also: nearly all actives have a fitted effect of over 60% in size
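Kinetic colorimetric format: TGR-catalysed, NADPH-driven DTNB reduction monitored via TNB absorbance. Enzyme dispensed at 20 nM; compound exposure 15 min at room temperature before reaction start.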
LASV entry inh: inhibitors of Lassa virus binding or cell entry | Lassa virus pseudotype entry inhibition, cell reporter | 1.2% of 300,000 active | AID 540256 | Potency, µM (top dose mostly 37.9 µM), inactives show at the highest dose activity change, negative = inhibition, actives largely listed as inhibitors; calls by dose curve; tested in HEK293 cells; also: nearly all actives have a fitted effect of over 50% in size
* = called active by the depositor; i = inactive; ? = inconclusive; . = not tested or not shown; [ ] = dose if it differs, or a comment. % is scaled to controls: 0 for no effect and ±100 for the full control effect; potency is read from the fitted curve at half-maximal effect.

SMILES | VACV mCherry inh | FMDV inh | Marburg entry inh | VACV Venus inh | Sm TGR inh | LASV entry inh
Cc1ccc(OCC(=O)NCc2ccco2)cc1C | -14.4% | 17.8% | 29.8% | -9.2% | 35.5µM* | -9.3%
COC(=O)c1ccccc1-c1cc(C)cc2c1OC(CNC(=O)c1cnc(C)cn1)C2 (centres undefined) | 2.8% | 15.3% | . | 14.1% | . | .
CC(C)c1cc(NC(=O)CCl)on1 | -9.9% | ? | . | -22.3% | 12.6µM* | .
Cc1ccc(NC(=O)c2cccc(NC(=O)/C=C/c3ccco3)c2)cc1C | i | 7.6% | ? | -24.8% | 44.7µM* | -4.6%
Cc1ccc(NC(=O)c2ccc(-n3cccn3)c([N+](=O)[O-])c2)cc1 | . | -4.3% | 8.2% | . | ? | -20.0%
COC(=O)c1ccc(OC(=O)c2cccnc2)cc1 | -9.6% | -7.4% | 9.7% | -20.0% | -22.0% | 0.1%
Cc1ccc(N2C(=O)C3C4C=CC(CC4)C3C2=O)cc1[N+](=O)[O-] (centres undefined) | . | 3.6% | . | . | 50.1µM* | .
CCN(CC)S(=O)(=O)c1ccc(/C=C/C(=O)Nc2ccc(Br)cc2F)cc1 | -12.8% | 5.01µM* | 6.51µM* | -27.6% | -3.9% | 1.58µM*
CN(C)CCCNC(=O)C[C@H]1C[C@H](C(=O)N2CCOCC2)[C@@]2(CCC3CCCC3)c3[nH]c4cc(-c5ccco5)ccc4c3CCN2C1=O | ? | -24.6% | . | 12.6µM* | . | .
CCOc1ccc(NC(=O)Cn2cc(C(=O)c3ccccc3)c(=O)c3cc4c(cc32)OCCO4)cc1 | -12.3% | ? | ? | -4.6% | 5.3% | -9.8%[46.1 µM]
CCOc1ccc(CCNC(=O)CS(=O)Cc2nc(-c3ccc(C)cc3)oc2C)cc1OCC (centres undefined) | -17.0% | -11.9% | 4.2%[46.1 µM] | -19.8% | -23.6% | 13.3%[46.1 µM]
CN(C)S(=O)(=O)c1cc(NC2CC(=O)N(c3ccc(F)cc3)C2=O)ccc1Cl (centres undefined) | . | -5.9% | . | . | 25.1µM* | .
Cc1nc(C(=O)N(Cc2cc3ccc(F)cc3nc2N2CCC(O)CC2)CC2CCCO2)cs1 (centres undefined) | -11.8% | 7.0% | . | -5.8% | . | .
Cc1ccc(NC(=O)c2cc(=O)c3ccccc3o2)cc1S(=O)(=O)N1CCOCC1 | . | -25.2% | . | . | 9.4% | .
Cc1ccc(S(=O)(=O)Cc2ccc(C(=O)N3CCN(c4ccccn4)CC3)o2)cc1 | -0.2% | 0.0% | -0.9% | -12.2% | ? | .
O=C(C[n+]1ccnc2ccccc21)c1ccc(Cl)cc1 | i | . | . | -2.5% | . | .
Cc1ccccc1CS(=O)(=O)c1ncc(Cl)c(C(=O)Nc2nnc(C(C)C)s2)n1 | ? | 20µM* | ? | ? | 20µM* | ?
COCCNC(=O)c1c[nH]c2ccc(S(=O)(=O)N3CCc4ccccc43)cc2c1=O | ? | ? | ? | 5.62µM* | 6.4% | ?
Cc1ccc(CCNc2nc3c(S(=O)(=O)c4ccccc4)nnn3c3ccsc23)cc1 | -20.3% | -6.8% | . | -21.4% | 31.6µM* | -2.8%[46.1 µM]
Clc1ccc(-n2ncc3c(N4CCCCCC4)ncnc32)cc1 | i | ? | . | -8.0% | 2.3% | .
COc1cc2[nH]c(=O)n(Cc3ccc(C(=O)N4CCN(c5cc(Cl)ccc5C)CC4)cc3)c(=O)c2cc1OC | ? | -27.1% | ? | -28.6% | -19.6% | 3.7%[46.1 µM]
Nc1nc(-c2ccccc2)c(-c2ccccc2)s1 | -11.3% | -20.3% | -7.7% | -8.2% | 6.1% | ?
CCO[C@H]1[C@H](NC(=O)c2cccnc2)c2ccccc2C12CCN(C(=O)c1ccoc1)CC2 | -2.8% | -6.3% | . | 6.4% | . | .
Cc1ccc(-n2c3c(cc(C(=O)NC4CCSC4=O)c2=O)C(=O)CCC3)cc1 (centres undefined) | -0.8% | 0.4% | ? | -7.4% | 79.4µM* | 14.2%
O=C(NCc1ccccc1)C(=O)NCC1OCCN1S(=O)(=O)c1ccc([N+](=O)[O-])cc1 (centres undefined) | 10µM* | -7.8% | . | ? | 2.1% | .
SMILES | VACV mCherry inh | FMDV inh | Marburg entry inh | VACV Venus inh | Sm TGR inh | LASV entry inh
CCOc1cc(NS(=O)(=O)c2ccccc2)c(OCC)cc1NC(=O)c1ccco1 | . | -15.3% | -14.4% | . | 31.6µM* | -6.0%
Cc1ccc(CNC(=O)C(=O)NCC2OCCN2S(=O)(=O)c2ccc(Br)cc2)cc1 (centres undefined) | -22.2% | ? | ? | ? | -11.0% | 7.94µM*
Cc1ccccc1OC[C@H](O)Cn1c(N2CCN(c3ccccc3)CC2)nc2c1c(=O)[nH]c(=O)n2C | . | . | -20.0% | . | . | .
O=S(=O)(CCN1CCSCC1)c1ccccc1 | 12.6µM* | -8.8% | 4.0% | ? | 2.4% | -8.8%
CCOc1ccc(CCNC(=O)CS(=O)Cc2nc(-c3ccccc3C)oc2C)cc1OCC (centres undefined) | . | -12.0% | . | . | 35.5µM* | .
CC(O)(COc1ccccc1)c1ccc2c(c1)CN(Cc1cccc3ncccc13)CCO2 (centres undefined) | -18.5% | -24.1% | . | -3.9% | . | .
COc1ccc(N/N=C(\C#N)C(N)=O)cc1 | -6.5% | 23.9% | 0.0%[46.1 µM] | 4.3% | -16.3% | -23.7%
COC(=O)c1ccccc1-c1cc(C)cc2c1OC(CNC(=O)c1cc(C)on1)C2 (centres undefined) | -16.8% | -7.0% | . | 9.3% | . | .
N#C/C(=C\c1ccc(OC(=O)c2ccccn2)cc1)C(N)=O | -11.1% | 4.6% | 19.1% | -9.5% | 39.8µM* | 8.8%
COCCCNC(=O)c1cccc(S(=O)(=O)N2CC3(C)CC2CC(C)(C)C3)c1 (centres undefined) | . | 12.8% | . | . | -2.0% | .
Cc1[nH]n(-c2ccc([N+](=O)[O-])cc2)c(=O)c1C=NCC1CCCO1 (centres undefined) | i | 29.3% | 20.6%[46.1 µM] | -1.6% | 2.2% | 26.8%
O=C(Nc1ccc2oc(-c3ccncc3)nc2c1)c1ccc([N+](=O)[O-])o1 | 10µM* | 8.0% | ? | ? | -12.8% | -26.1%[46.1 µM]
O=C(CSc1nc2ccccc2n1Cc1cccc(F)c1)N1CCN(c2ccc(F)cc2)CC1 | -15.2% | 0.0% | 3.1%[46.1 µM] | -22.1% | 0.3% | .
Cc1csc(N(C(=O)c2cccc(S(=O)(=O)N(C)C)c2)c2ccccc2)n1 | -9.8% | 8.91µM* | 2.8% | -14.4% | -11.8% | ?
O=C(CSc1ncnc2c1oc1ccccc12)NCc1ccco1 | -17.8% | . | -4.7% | -29.2% | 28.2µM* | 0.2%
Cc1ccc(-c2csc(Nc3ccccn3)n2)cc1 | ? | -62.3% | 2µM* | -9.4% | 4.5% | ?
CCC1c2ccc(C)n2CCN1C(=O)Nc1ccccc1C(=O)OC (centres undefined) | . | -28.3% | -29.0% | -8.5% | -31.7% | 0.1%
O=C(NC(=S)NNC(=O)c1ccco1)c1ccc(Br)cc1 | . | -11.7% | . | . | 39.8µM* | .
CCN(CC)S(=O)(=O)c1ccc2oc(SCc3ccc(F)cc3)nc2c1 | . | ? | ? | ? | 6.7% | 11.2µM*
OC(CN1CCCCC1)Cn1c2ccc(Cl)cc2c2cc(Cl)ccc21 (centres undefined) | ? | ? | 10µM* | ? | 0.0% | -29.3%
O=C(COC(=O)C1CC(=O)N(Cc2ccco2)C1)c1ccc(OC(=O)c2ccco2)cc1 (centres undefined) | -15.0% | 24.4% | ? | -6.6% | 11.2µM* | 8.6%
COc1cc(-c2cc(OC)c3c(C)oc(C)c3c(=O)c2)ccc1OC(=O)c1ccccc1C | -14.4% | ? | ? | -2.3% | -11.2% | -9.4%[46.1 µM]
Cc1ccc(-c2csc3ncnc(SCC(N)=O)c23)cc1 | -0.3% | -25.9% | -21.4%[46.1 µM] | -17.1% | . | -25.0%
